# Experimental data reported in PubChem BioAssay AID1851 (National Center for Advancing Translational Sciences (NCATS), 2009).
# About 5,100 (32%) of roughly 16,000 compounds were called active. Another 25% or so got no clear call; they are omitted. The list shows a part of the results. Values without a mark were called inactive. Calls come from the whole dose curve; as a rule, active = well fitted curve in the direction sought with a large enough effect; inconclusive = small, poorly fitted or top-dose-only effect, or effect the other way; inactive = no such curve, though single readings can be large or run the other way.
# Target: Cytochrome P450 3A4 (Homo sapiens) (UniProt P08684)
# Assay: Cytochrome panel assay with activity outcomes
# Conditions: recombinant CYP, pro-luciferin dealkylation, luminescence, p450-cyp3a4; series mostly up to 57.1 µM; activity, negative = inhibition: at the top concentration
# % is set by controls: 0 for no effect and ±100 for the full control effect.
# Chain of Cytochrome P450 3A4 (Homo sapiens) (P08684 whole entry, looked up): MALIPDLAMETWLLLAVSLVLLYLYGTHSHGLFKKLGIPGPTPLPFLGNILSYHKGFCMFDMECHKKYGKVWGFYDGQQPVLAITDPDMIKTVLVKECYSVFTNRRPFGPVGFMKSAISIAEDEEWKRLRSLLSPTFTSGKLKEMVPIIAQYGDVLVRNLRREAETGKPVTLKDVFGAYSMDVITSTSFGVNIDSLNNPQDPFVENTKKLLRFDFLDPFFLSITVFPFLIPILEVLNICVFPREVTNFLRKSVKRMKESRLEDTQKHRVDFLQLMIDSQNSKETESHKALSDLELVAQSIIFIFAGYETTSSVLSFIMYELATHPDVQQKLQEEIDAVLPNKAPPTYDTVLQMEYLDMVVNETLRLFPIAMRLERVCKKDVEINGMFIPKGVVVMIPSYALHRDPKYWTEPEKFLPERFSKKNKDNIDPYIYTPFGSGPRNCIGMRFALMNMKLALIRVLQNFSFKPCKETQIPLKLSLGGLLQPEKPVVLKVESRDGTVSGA
SMILES,"activity, negative = inhibition",AC50
CN1[C@H](CC(=O)c2ccccc2)CCC[C@H]1C[C@H](O)c1ccccc1,-6.77%,–
CC[N+](CC)(CC)CC[C@](O)(c1ccccc1)C1CCCCC1,-16.7% [at 25.6 µM],–
CC(=O)O[C@]12CC[N@+]3(C)CCCC[C@@H]3[C-]1Nc1ccccc12,0.352% [at 11.4 µM],–
CCn1c(=O)cc(SCC(=O)Nc2cc(OC)c(OC)c(OC)c2)c2ccccc21,–,5.01 µM (active)
COC(=O)[C@@]1(Cc2ccc(F)cc2)[C@H]2c3cc(C(=O)N4CCCC4)n(Cc4ccccc4)c3C[C@H]2CN1C(=O)c1ccccc1,–,1 µM (active)
COc1ccccc1-c1nccc(NC2CCNCC2)n1,-8.5%,–
COC(=O)CNC(=O)CN1C(=O)N(c2ccccc2)C(N(O)C(=O)Nc2ccccc2)C1(C)C (configuration not stated),27.6%,–
O=C1CCCN1CC(O)CS(=O)(=O)c1ccccc1 (configuration not stated),-2.95%,–
Cn1c(N)nc2c(nc(OCc3ccccc3)n2[C@@H]2O[C@H](CO)[C@@H](O)[C@@H]2O)c1=O,-4.84% [at 11.4 µM],–
CCN(CC)c1ccc(SS(=O)(=O)O)cc1,22.8%,–
CN(C)c1ccc(-c2cc(Nc3ccc(F)cc3)ncn2)cc1,–,10 µM (active)
CCCOc1ccc(C(=O)NNC(=S)NC(=O)c2cc(-c3ccccc3)nc3ccccc23)cc1,–,8.91 µM (active)
CS(=O)(=O)N1CCC2(CCN(C(=O)Nc3cccc(C#N)c3)CC2)CC1,-0.782%,–
CCOC(=O)NNC1CC(=O)N(c2ccc(OC)cc2)C1=O (configuration not stated),-9.66%,–
Cc1cc(C(=O)CSc2nnc(N)s2)c(C)n1CCc1ccc(F)cc1,–,0.316 µM (active)
FC(F)(F)c1ccccc1-c1cc(NCc2cccs2)ncn1,-27.4%,–
CN(Cc1ccco1)c1cc(-c2ccccc2Cl)ncn1,16.5%,–
CC(=O)c1ccc(NC(=O)C2CC(c3ccc(F)cc3)=NO2)cc1 (configuration not stated),-15.6%,–
COc1ccc(C(=O)N2CCC3(CCCN(C(=O)Nc4cccc(F)c4)C3)CC2)cc1,–,12.6 µM (active)
CC(C)CN(CC#N)CC(C)C,-19.3% [at 11.4 µM],–
CS(=O)(=O)Nc1cccc(-c2ccc3ncnc(N4CCNCC4)c3c2)c1,–,15.8 µM (active)

SMILES,"activity, negative = inhibition",AC50
Cc1ccc(C(=O)CN(C(=O)c2ccc(Cl)cc2)N2C(=O)c3ccccc3C2=O)cc1,–,10 µM (active)
O=C(O)c1ccc(CSc2nc3ccccc3o2)cc1,23.1%,–
CC(=O)NCCNc1ncnc2ccc(-c3ccc4c(c3)OCO4)cc12,–,5.01 µM (active)
COc1cccc([C@@H]2Oc3ccc(OC)cc3/C(=N/O[C@@H](C)c3cc(-c4c(C)cc(C)cc4C)no3)[C@@H]2O)c1,–,1.58 µM (active)
O=C(Cc1ccccc1)N/N=C/C=C/c1cccc([N+](=O)[O-])c1,-11.9%,–
O=c1[nH]c(=S)c2[nH]c(=O)n(-c3ccccc3)c2[nH]1,-9.23% [at 11.4 µM],–
Cn1c(SCC(=O)N/N=C/C=C\c2ccco2)nc2ccccc21,9.61% [at 2.29 µM],–
CCN(CC)CCCN(Cc1cc2ccc(C)c(C)c2[nH]c1=O)C(=O)NC1CCCCC1,–,2.82 µM (active)
COc1ccccc1NC(=O)Cn1nnc(-c2ccccc2NC(=O)c2cc3ccccc3oc2=O)n1,–,3.55 µM (active)
CCCCS(=O)(=O)NC1=NCN(Cc2ccco2)CN1,-13.9%,–
COC(=O)c1[nH]c2cc(OC)ccc2c1NC(=O)CCN1CCSCC1,1.53% [at 2.29 µM],–
COc1ccc2c(c1)-c1c(sn(-c3ccc(OC)c(OC)c3)c1=S)C(C)(C)N2,-15.9% [at 2.29 µM],–
COc1ccc(S(=O)(=O)N(CC(=O)NCC2CCCO2)c2ccc(F)cc2)cc1OC (configuration not stated),–,8.91 µM (active)
CCCc1cc(=O)oc2cc(OCc3nn[nH]n3)ccc12,-17.2% [at 2.29 µM],–
COc1ccc2c(Cl)c(C(=O)NCCCn3ccnc3)sc2c1Cl,–,0.501 µM (active)
CCn1c2ccc(Cl)cc2c2nc3ccccc3nc21,–,15.8 µM (active)
CC(C)c1cc(C(F)(F)F)nc(NNc2nc(C(C)C)cc(C(F)(F)F)n2)n1,–,3.16 µM (active)
CCOC(=O)c1cnc2cc(-c3ccc(C(C)(C)C)cc3)nn2c1N,7.33%,–
O=c1c(-c2nnc(SCc3ccc(Cl)c(Cl)c3)o2)cccn1Cc1ccccc1,–,20 µM (active)
COc1cccc(-c2nccc(NCc3cccnc3)n2)c1,–,1.26 µM (active)
O=C(c1ccccc1)[C@@H]1O[C@H]1c1ccc(-c2ccccc2)cc1,-23.2%,–

SMILES,"activity, negative = inhibition",AC50
COc1ccc(C(=O)N/N=C/c2cccc3cccnc23)cc1,–,22.4 µM (active)
Cn1cc(/C=C2/SC(=O)N(CC(=O)Nc3ccc4c(c3)OCO4)C2=O)c2ccccc21,–,0.2 µM (active)
COC(=O)C/C=C\[C@@H](C)[C@@H](/C=N\OC[C@@H](O)COCc1ccco1)OC,-28.9% [at 11.4 µM],–
O=c1c(Cc2ccccc2)c(O)nc2n1CCS2,-2.9% [at 2.29 µM],–
O=C(O)CSc1cc(C(F)(F)F)nc(-c2ccccn2)n1,-5.8%,–
CC(=O)Nc1ccc(N2C(=O)CC(c3ccccc3)CC2=O)cc1,1.08% [at 2.29 µM],–
Cn1c(=O)cc(OCCCC(=O)Nc2cccnc2)c2ccccc21,–,6.31 µM (active)
CC1(C)C2([N+](=O)[O-])CN3CC1([N+](=O)[O-])CN(C2)C31CCCC1,4.06%,–
CCC[C@H](Sc1nc(N)nc2nc[nH]c12)C(=O)O,-4.34% [at 11.4 µM],–
C[n+]1ccc(/C=C/c2ccc(Br)cc2)cc1,-7.44%,–
C[C@@H](C(=O)Nc1ccc2ccccc2c1)[C@@H]1C[C@@]1(C)[C@@H](NC(=O)c1cnccn1)c1ccccc1,–,1 µM (active)
Cc1cccc[n+]1CC(=O)Nc1ccc([N+](=O)[O-])cc1Cl,–,inactive
CC[C@H](C(=O)c1cccs1)C(O)(C(F)(F)F)C(F)(F)F,-6.43% [at 11.4 µM],–
NC1=N[C@H](c2ccc(Cl)cc2)N(c2ccc(S(=O)(=O)Nc3ncccn3)cc2)C(N)=N1,6.25% [at 11.4 µM],–
CSc1nc2c(c(C(F)(F)F)n1)CC(C)CC2 (configuration not stated),-5.33%,–
COc1ccc2c(CC(=O)NCC3CCC(C(=O)O)CC3)cc(=O)oc2c1 (configuration not stated),-1.71%,–
Fc1ccc(SCCc2ccncc2)cc1,–,3.55 µM (active)
CNc1nc(NCCOC23CC4CC(CC(C4)C2)C3)nc(OCC(F)(F)F)n1,–,25.1 µM (active)
C=CCNC(=S)Nc1ccc2nc(C)c(C)nc2c1,–,15.8 µM (active)
CN(C)c1ccc(-c2nc(Nc3ccncc3)c3ccccc3n2)cc1,–,7.94 µM (active)
